Screens (PubChem BioAssay)
A selection: hits, their analogues and other compounds. The true share with any hit is near 0.94%.
Mtb hypoxia inh: PubChem AID 1159583 | 0.1% of 300,000 active | fluorescence inhibition, % (test concentration not listed) | M. tuberculosis hypoxia-regulated fluorescent reporter, fluorescence; in the data active = fluorescence inhibition mostly above about 23%, no sharp cut-off; inactive = mostly below about 17%
PriA SSB inh: inhibitors of Klebsiella pneumoniae PriA binding to SSB C-terminal tail, primary screen, biochemical, AlphaScreen | AlphaScreen SSBct-PriA binding, biotinylated peptide | inhibition, % at 33 µM | 0.6% of 430,000 active; in the data active = inhibition mostly above about 37%, no sharp cut-off; inactive = mostly below about 20%;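 note: plate controls were negative control peptide for no effect and reference peptide for full effect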
Vc quorum ag: inducers of Vibrio cholerae quorum light production without autoinducers, primary screen, BH1578 luxS cqsA deficient, single point. V. cholerae BH1578 lux reporter, luminescence, 6 h. activation, % at 18.7 µM. 0.16% of 350,000 active. AID 588436, 2011; in the data active = activation mostly above about 9.7%, no sharp cut-off
MazEF act: activators of E. coli MazEF toxin-antitoxin RNase, primary screen, biochemical, fluorescence, uHTS; AID 504720, 2011; activation, % at 20 µM; Endoribonuclease toxin MazF (Escherichia coli (strain K12)), P0AE70; 0.32% of 350,000 active; FAM/BHQ RNA-DNA oligo cleavage fluorescence, 5 h; in the data active = activation above about 50%
Target sequence (P0AE70 whole entry, looked up): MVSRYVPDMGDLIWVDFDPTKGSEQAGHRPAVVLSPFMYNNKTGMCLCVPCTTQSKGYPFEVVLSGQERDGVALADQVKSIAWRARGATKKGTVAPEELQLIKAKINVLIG
The depositor's hits bear a star; i = inactive; · = no result given.

SMILES	Mtb hypoxia inh	PriA SSB inh	Vc quorum ag	MazEF act
Nc1cc(SCc2ccc(Cl)cc2Cl)ncn1	1.1	2.4	i	56.3*
O=C(/C=C/c1ccc2c(c1)OCO2)NCCSc1ncc(-c2ccc(Cl)cc2)[nH]1	·	38.0*	·	·
CC1CCN(c2oc(Cc3cccc4ccccc34)nc2C#N)CC1	7.5	56.0*	·	-2.8
O=C(c1ccc(-c2cc(O)c3ncccc3c2)cc1)N1CCNCC1	2.5	74.4*	-1.0	1.5
COc1cc(Sc2ccc(C)cc2)c(OC)cc1N	0.6	78.6*	i	7.9
Cc1ccc(N=Cc2sc(O)c3ccccc23)c(C)c1	5.9	-2.4	i	691.0*
Cn1c(CNc2ccc(O)cc2)nc2ccccc21	0.8	-6.0	i	105.0*
Cc1cc(F)ccc1S(=O)(=O)NCc1cnn2c1CCCC2	·	-14.0	·	·
CC1CCN(c2nc3ccccn3c(=O)c2C=O)CC1	45.3*	-11.5	0.0	1.3
Cc1cccc(C(=O)NNC(=O)c2ccc(Cl)cc2)c1O	·	2.1	50.0*	-0.6
CSc1ccc(C2C(C(=O)c3ccco3)=C(O)C(=O)N2c2nnc(SC)s2)cc1 (stereo not drawn)	·	-7.4	-0.2	186.8*
O=C(Cn1nnc(-c2ccccc2)n1)NN=Cc1cccc([N+](=O)[O-])c1	·	-6.0	·	·
COc1cccc2sc(Nc3nc4ccc(Cl)cc4s3)nc12	·	-3.0	·	·
Cn1ccc(C(=O)N=c2sc3cc4c(cc3n2C)OCO4)n1	·	7.0	·	·
O=C(c1ccc2nsnc2c1)N1CCC(Oc2ncccc2Cl)CC1	·	0.0	·	·
CCc1cccc(C)c1NC(=S)NCc1ccc2[nH]c(C)cc2c1	2.4	42.1*	-0.2	1.4
CN(CCO)c1ccc(C=NNc2ccc([N+](=O)[O-])cc2S(=O)(=O)Nc2ccccc2C(=O)O)cc1	16.9	40.5*	i	-11.1
COc1cccc2c1C(=O)c1c(O)c3c(c(O)c1C2=O)C[C@@](O)(C(=O)CO)C[C@@H]3O[C@H]1C[C@H](N)[C@@H](O)[C@H](C)O1	·	45.8*	-2.8	i
COc1ccc(N2C(=O)c3cccc4cccc(c34)C2=O)cc1	12.7	-6.0	i	6.8
O=C(N/N=C/c1cc(Cl)ccc1O)c1ccncc1	·	·	-0.7	-84.6
O=C(CSc1nnc(-c2ccc(Cl)s2)o1)Nc1nccs1	·	19.0	·	·
CN1C=CC=C/C1=C(/C#N)c1nc(-c2ccccc2)cs1	·	99.0*	·	·
Cc1[nH]c2ccccc2c1C=NNc1nc2ccccc2[nH]1	·	41.2*	·	·
COc1ccc(C(N)=NOC(=O)Cc2ccccc2)cc1	·	-49.1	·	·
Cc1cc(N2CCCC2)nc(Nc2ccc(NS(=O)(=O)c3ccc(Cl)cc3)cc2)n1	·	-9.0	·	·
SMILES	Mtb hypoxia inh	PriA SSB inh	Vc quorum ag	MazEF act
CCOC(=O)c1c(NC(=O)Nc2ccccc2)sc2c1CCCC2	·	-15.0	·	·
CC(O)(CNS(=O)(=O)c1cccs1)c1ccc2c(c1)OCO2 (stereo not drawn)	·	3.0	·	·
Nc1nc(-c2ccc(Cl)cc2)ns1	·	-13.0	·	·
CCc1ccc(Nc2n[n+](-c3ccccc3)c(-c3c(Cl)cccc3Cl)s2)cc1	·	65.6*	-0.4	2.5
CCSc1ccccc1C(=O)Nc1nnc(Cc2cccs2)o1	·	40.0*	·	·
COc1ccc(O)c(C=Nc2cc(NC(C)=O)c(Cl)cc2Cl)c1	-0.7	-14.4	-0.5	-1.0
Cc1ccc(F)c(N/C=C(\C#N)c2nc(-c3ccc(Cl)c(Cl)c3)cs2)c1	·	-2.0	·	·
Cc1nn(-c2ccccc2)c(N2CCCC2)c1C=NNc1ccc(S(N)(=O)=O)cc1[N+](=O)[O-]	3.7	79.8*	·	·
CN1CCCc2cc(CCNC(=O)NCc3ccccc3)ccc21	·	29.0	·	·
N#Cc1ccc(-c2ccccc2)nc1SCC(=O)c1cccc(Cl)c1	5.1	-19.2	-0.9	-36.4
CN(C)S(=O)(=O)c1cccc(NC(=S)NN=Cc2cc(Br)ccc2O)c1	-2.2	46.6*	·	·
N#CC1=C(N)C(C#N)(C#N)C(c2cccnc2)C2CC(c3ccccc3)CC=C12 (stereo not drawn)	·	-12.8	25.0*	16.4
CCc1cccc(C)c1N(C(=O)Cn1c(CO)nc2ccccc21)[C@@H](C)COC	·	-4.0	·	·
COc1ccc(C2C(=C(O)c3ccc4c(c3)CC(C)O4)C(=O)C(=O)N2CCN2CCOCC2)cc1OC (stereo not drawn)	·	-17.2	·	·
CC1CCN(CCCNC(=O)c2coc3nc4ccccc4nc23)CC1	10.2	5.2	·	5.9
